Laboratory results taken from PubChem BioAssay AID1347383 (Zoeller Lab, School of Medicine, Boston University, 2020).
Active and inactive are the calls of the source.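 How the source made its calls: active means cell survival after UV exposure 2 SD above solvent-only control wells at 10 µM, confirmed on one or two repeats; inactive means the rest.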

test: cell survival after pyrene fatty acid photosensitization – ZR-82 cells, Analyticon library, screen 2, phospholipid biosynthesis inhibitor project, primary screen (AID 1347383); details: ZR-82 CHO cells, pyrene-fatty acid UV killing, CellTiter Blue; at 10 µM; peroxisome-deficient CHO-K1 variant; with DGAT-1, DGAT-2 and ACAT inhibitors;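 further: survival reflects blocked phospholipid synthesis cutting uptake of the phototoxic fatty acid; compound and fatty acid exposure 3 h then viability read next day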

SMILES | outcome
COc1cc(O)cc(O)c1C(=O)c1ccc(O)c(O)c1 | inactive
C=CC(C)(C)c1cc2cc(CC3OC3(C)C)c(OC)cc2oc1=O (centres undefined) | inactive
O=C1c2c(O)cc(O)cc2O[C@@H](c2ccc(O)cc2)[C@@H]1O | inactive
Cn1c2c(c(=O)c3cc(O)ccc31)CC(C(C)(C)O)O2 (centres undefined) | inactive
CCCCCCCCCCCCCCCCC1C(=O)OC(C)C1OC (centres undefined) | inactive
CO[C@@H]1[C@H](O)CC[C@]2(CO2)[C@H]1[C@@]1(C)O[C@@H]1CC=C(C)C | inactive
COc1ccc(-c2coc3cc(O)ccc3c2=O)cc1 | inactive
C/C(=C\C(=O)C[C@]12C(=O)O[C@]3(C)CC[C@H]1C[C@H]23)C(N)=O | inactive
CC1CCC2(C(=O)O)CCC3(C)C(C=CC4C5(C)CC(O)C(O)C6(C)COC(CC43C)C65)C2C1(C)O (centres undefined) | inactive
CC1=C2C[C@H]3O[C@@]3(C)CCC3O[C@@]3(C)C[C@@]2(O)OC1=O (some centres undefined) | inactive
COc1ccc(/C=C/C(=O)O)cc1OC | inactive
C/C=C(/C(=O)O)N1C(=O)C=C(C)C1=O | inactive
COc1cc(O)cc2c1C(=O)CC(c1ccccc1)O2 (centres undefined) | inactive
CC(C)c1ccc2c(c1)[C@H](O)CC1[C@@](C)(C(=O)O)CCC[C@]21C (some centres undefined) | inactive
CC(=O)OC(C)C(C)(O)C(=O)O[C@@H]1CC[C@]2(C)CC(=O)C(=C(C)C)C[C@H]2[C@]1(C)OC(C)=O (some centres undefined) | inactive
C[C@@H]1O[C@@H](Oc2ccc(-c3coc4cc(O[C@@H]5O[C@@H](C)[C@H](O)[C@@H](O)[C@H]5O)ccc4c3=O)cc2)[C@H](O)[C@H](O)[C@H]1O | inactive
COc1cc(OC)c2c(c1Cl)O[C@]1(C2=O)C(O)=CC(=O)C[C@H]1C | inactive
Cc1cc2c(CO)cc(O)cc2o1 | inactive
O=C1NC(Cc2ccccc2)C(=O)N2CCCC12 (centres undefined) | inactive
C=C(C(=O)O)C1CC(OC(=O)CC(C)CC)C2(C)CCCC(=C)C2C1 (centres undefined) | inactive

SMILES | outcome
O=c1c(O)c(-c2ccc(O)c(O)c2)oc2cc(O)cc(O)c12 | inactive
CC(C)c1ccc2c(c1)CCC1[C@](C)(C(=O)O)CCC[C@]21C (some centres undefined) | inactive
CC(C)CC1NC(=O)C2CCCN2C1=O (centres undefined) | inactive
C=C[C@@]1(C)CC[C@@H]([C@H](C)C(=O)CC=C(C)C)O1 | inactive
CC(C)=CCc1c(O)cc2oc3cc(C)cc(O)c3c2c1C | inactive
CC1=C2C=C(CO)C(CO)CCC2(C)CCC1=O (centres undefined) | inactive
O=C(/C=C/c1ccc(O)c(O)c1)N[C@@H](Cc1ccc(O)c(O)c1)C(=O)O | inactive
COc1cc(O[C@@H]2O[C@H](CO)[C@@H](O)[C@H](O)[C@H]2O)cc2occ(-c3ccc(O)cc3)c(=O)c12 | inactive
C=C1C(=O)OC2/C=C(\C)C3=CC(=O)C(C)(CC(OC(=O)/C(C)=C/COC(C)=O)C12)O3 (centres undefined) | inactive
COC1=CC(=O)CC(C)C12Oc1cc(OC)cc(OC)c1C2=O (centres undefined) | inactive
COc1cc(O)c2c(c1)C(=O)c1cc(C)cc(O)c1C2=O | inactive
COc1cc2ccc3c(c2cc1OC)N(C)Cc1c(OC)c(OC)cc(OC)c1-3 | inactive
C=C1CCC2OC(=O)C(C)=C2C2C1C13OC1(CC(C)C3=O)C1OC21C (centres undefined) | inactive
CCCCCCC1OC23OC1CCC2CCC(O)C3O (centres undefined) | inactive
CC(C)=CCc1cc(C(=O)/C=C/c2ccc(O)cc2)c(O)cc1O | inactive
O=C(O)c1ccc(CO)o1 | inactive
CCC(O)c1cccc(O)c1CN (centres undefined) | inactive
Oc1cc(O)cc(/C=C/c2ccc(O)c(O)c2)c1 | inactive
CC(=O)O[C@H]1CC[C@H](C)[C@@]2(C)[C@H](OC(C)=O)c3c(C)coc3C(=O)[C@H]12 | inactive
